Columns and labels:
Details in all cases: concentration: 1 μM,replicates: in singlicate; n = 1
PCTK2 = tested on: T1, PCTK2
T1 construct: gene CDK17

PCTK3 = tested on: T2, PCTK3
T2 construct: gene CDK18

PDGFRA = tested on: PDGFRA
PDGFRB = tested on: PDGFRB
PDPK1 = tested on: PDPK1
PFTAIRE2 = tested on: PFTAIRE2
PFTK1 = tested on: T3, PFTK1
T3 construct: gene CDK14

PHKG1 = tested on: PHKG1
PHKG2 = tested on: PHKG2
PIK3C2B = tested on: PIK3C2B
PIK3C2G = tested on: PIK3C2G
PIK3CA = tested on: PIK3CA
PIK3CB = tested on: PIK3CB
PIK3CD = tested on: PIK3CD
PIK3CG = tested on: PIK3CG
PIK4CB = tested on: T4, PIK4CB
T4 construct: gene PI4KB

PIKFYVE = tested on: PIKFYVE
PIM1 = tested on: PIM1
PIM2 = tested on: PIM2
PIM3 = tested on: PIM3
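Note: KINOMEscan kinase panel screen.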

Row | SMILES | %Inh (PCTK2) | %Inh (PCTK3) | %Inh (PDGFRA) | %Inh (PDGFRB) | %Inh (PDPK1) | %Inh (PFTAIRE2) | %Inh (PFTK1) | %Inh (PHKG1) | %Inh (PHKG2) | %Inh (PIK3C2B) | %Inh (PIK3C2G) | %Inh (PIK3CA) | %Inh (PIK3CB) | %Inh (PIK3CD) | %Inh (PIK3CG) | %Inh (PIK4CB) | %Inh (PIKFYVE) | %Inh (PIM1) | %Inh (PIM2) | %Inh (PIM3)
1 | Cc1ccc(-n2nc(C(C)(C)C)cc2NC(=O)Nc2ccc(OCCN3CCOCC3)c3ccccc23)cc1 [GW839464] | 13% | 2% | 0% | 87% | 0% | 0% | 2% | 0% | 8% | 0% | 0% | 0% | 0% | 0% | 0% | 0% | 0% | 0% | 9% | 0%
2 | Cc1occc1-c1nc(N)c(OC[C@@H](N)Cc2c[nH]c3ccccc23)cc1-c1cc2c(C)n[nH]c2cn1 [GSK1660450] | 0% | 0% | 0% | 49% | 0% | 100% | 45% | 84% | 11% | 0% | 7% | 0% | 0% | 10% | 0% | 0% | 0% | 97.3% | 99.2% | 97.7%
3 | O=C(NCCNc1ccnc(NCc2ccc(F)cc2)n1)c1cc2ccccc2s1 [GSK1379944] | 0% | 14% | 0% | 86% | 15% | 7% | 11% | 0% | 0% | 0% | 0% | 0% | 0% | 0% | 0% | 5% | 0% | 0% | 0% | 0%
4 | C=CC(=O)Nc1cc2c(Nc3ccc(F)c(Cl)c3)ncnc2cc1OCCCN1CCOCC1 [GW781483] | 0% | 0% | 77% | 15% | 0% | 15% | 0% | 0% | 0% | 2% | 0% | 0% | 60% | 0% | 42% | 21% | 20% | 2% | 0% | 0%
5 | COc1ccc(C[C@@H](CN)NC(=O)c2cc(Br)c(-c3ccnc4[nH]ccc34)s2)cc1.Cl.Cl [GSK1389063] | 0% | 0% | 62% | 96.3% | 32% | 3% | 16% | 45% | 24% | 0% | 0% | 0% | 52% | 2% | 0% | 19% | 0% | 34% | 0% | 6%
6 | Cc1cc(C(=O)Nc2ccc(Oc3ccc4nc(NC(=O)C5CC5)cn4n3)cc2)nn1-c1ccccc1 | 17% | 4% | 97.7% | 100% | 8% | 0% | 0% | 49% | 0% | 0% | 2% | 0% | 0% | 0% | 0% | 0% | 1% | 2% | 2% | 0%
7 | CN(C)CC(O)COc1ccc(Nc2nccc(-c3cnn4nc(N5CCOCC5)ccc34)n2)cc1 (centres unmarked) [GW767488] | 91.9% | 52% | 56% | 60% | 0% | 16% | 46% | 38% | 81% | 43% | 20% | 33% | 35% | 37% | 63% | 46% | 68% | 15% | 0% | 35%
8 | Cc1ccc2c(-c3ccncc3)c(-c3ccc(F)cc3)nn2c1.Cl [GW461484] | 0% | 11% | 0% | 8% | 0% | 0% | 0% | 33% | 0% | 0% | 0% | 0% | 25% | 0% | 1% | 0% | 0% | 0% | 0% | 16%
9 | CNC(=O)c1ccccc1Sc1ccc2c(/C=C/c3ccccn3)n[nH]c2c1 | 0% | 8% | 99.9% | 100% | 0% | 14% | 2% | 16% | 0% | 0% | 0% | 0% | 0% | 11% | 2% | 0% | 43% | 0% | 0% | 6%
10 | CCN(CC)CCOc1ccc(Nc2ncc3cc(-c4c(Cl)cccc4Cl)c(=O)n(C)c3n2)cc1 [SB-601273] | 24% | 0% | 99.8% | 100% | 0% | 19% | 0% | 0% | 30% | 85% | 11% | 6% | 30% | 40% | 21% | 5% | 48% | 0% | 0% | 0%
11 | Cl.Oc1cc(-c2nc(-c3ccccc3)[nH]c2-c2ccncc2)ccc1Cl [SB-386023] | 0% | 0% | 0% | 11% | 2% | 23% | 0% | 0% | 0% | 7% | 19% | 0% | 14% | 0% | 0% | 14% | 87% | 0% | 3% | 0%
12 | CC(C)N1C(=O)Cc2cc(Nc3ncc(C(F)(F)F)c(NCc4cccc(S(C)(=O)=O)c4)n3)ccc21 | 20% | 7% | 36% | 71% | 0% | 6% | 14% | 0% | 26% | 3% | 28% | 6% | 29% | 0% | 5% | 28% | 27% | 5% | 0% | 9%
13 | Cc1cc2cn[nH]c2cc1-c1cccc2c(N)c(C(N)=O)nnc12 | 14% | 26% | 34% | 18% | 0% | 29% | 0% | 26% | 0% | 0% | 13% | 0% | 0% | 46% | 0% | 26% | 0% | 0% | 0% | 0%

— paper PMC5540273 (PLoS ONE, 2017)
